SARS PLpro yeast = SARS-CoV PLP inhibition in yeast. S. cerevisiae expressing SARS-CoV PLpro, growth rescue. Potency, µM (highest dose often 32.9 µM), for the others: at the top dose activity, positive = growth rescue, actives largely listed as activators. hit rate 0.19% among 330,000. AID 485353; calls by dose curve; also: potency is read from the fitted curve at half-maximal effect; 0% is about no effect; nearly all actives have a fitted effect of over 55% in size
MARV entry inh = blocks Marburg virus binding to or entry into cells; Marburg virus pseudotyped entry inhibition, cell reporter; Potency, µM (top dose mostly 37.8 µM), for inactives: at the highest dose activity change, negative = inhibition, actives largely listed as inhibitors; hit rate 1.8% among 300,000; AID 540276; calls by dose curve; tested in HEK293 cells; also: potency is read from the fitted curve at half-maximal effect; % is scaled to controls: 0 for no effect and ±100 for the full control effect
LASV entry inh = blocks Lassa virus binding to or entry into cells | Lassa virus pseudotype entry inhibition, cell reporter | Potency, µM (doses to about 37.9 µM), inactives show at the top dose activity change, negative = inhibition, hits mostly inhibitors | hit rate 1.2% among 300,000 | AID 540256; calls by dose curve; tested in HEK293 cells; also: potency is read from the fitted curve at half-maximal effect; % is scaled to controls: 0 for no effect and ±100 for the full control effect; nearly all actives have a fitted effect of over 50% in size
FMDV antiviral = blocks foot and mouth disease virus | FMDV antiviral cell-based qHTS | AID 1159524 | Potency, µM (doses to about 57.9 µM), for inactives: at the top dose activity change, negative = inhibition, usual class: inhibitors | hit rate 1.2% among 410,000; calls by dose curve; tested in HEK293T cells; also: read-out not given here; potency is read from the fitted curve at half-maximal effect; % is scaled to controls: 0 for no effect and ±100 for the full control effect; nearly all actives have a fitted effect of over 45% in size
HCV inh = inhibitors of hepatitis C virus infection; Huh7.5.1 HCVcc-Cre infection, luciferase reporter, 44 h; hit rate 3.4% among 340,000; Potency, µM (titrated, usually from 41.8 µM), for inactives: at the highest dose activity change, negative = inhibition, actives largely listed as inhibitors; active = well fitted inhibition curve with a large enough effect; inconclusive = small, poorly fitted or top-dose-only effect, or another doubt; inactive = no such curve, though single readings can be large or run the other way; also: potency is read from the fitted curve at half-maximal effect; % is scaled to controls: 0 for no effect and ±100 for the full control effect
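Cells seeded at 1,000/well and cultured 4 h, then compounds added followed by HCVcc-Cre virus (~0.5 moi). After 44 h further culture, luciferase substrate was added, plates held 15 min at room temperature, and luminescence read for 15 sec.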
HCMV antiviral = blocks human cytomegalovirus replication; activity change, negative = inhibition, % at 57.5 µM; AID 1259415; hit rate 4.5% among 410,000; HFF cells, HCMV-luciferase reporter, 72 h; hits give low values; in the data active = activity change below about -60%; inconclusive = no clear call, values can overlap the other calls; inactive = above about -39%; also: % is scaled to controls: 0 for no effect and ±100 for the full control effect
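Screen run at 2 compound doses on HFFs infected with reporter HCMV, MOI 1 PFU/cell. Luciferase activity from cell lysates at 72 h post infection gave inhibition relative to buffer-only and Salinomycin wells.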
Active calls of the source: *; ? = inconclusive; . = no result shown; [ ] = remark or other dose. In the library only some 8% were active in any assay of this set; here they are far more common.

SMILES	SARS PLpro yeast	MARV entry inh	LASV entry inh	FMDV antiviral	HCV inh	HCMV antiviral
COC(=O)CSc1nc(N2CCOCC2)c2c(c1C#N)CC(C)(C)OC2	-0.2%	?	19.9%[46.1 µM]	-10.6%	-3.1%	69.7
COC(=O)C1=CN(c2ccc(OC)cc2)C=C(C(=O)OC)C1c1ccc(C)c([N+](=O)[O-])c1	12.1%	?	?	?	?	-78.0*
CNNC(=S)Nc1ccc(Cl)cc1	-1.5%	16.3%[46.1 µM]	-25.7%	-1.6%	-0.9%	-4.5
COCC(=O)OC/C(O)=C(\C#N)c1nc2ccccc2[nH]1	-1.2%	?	?	?	-15.2%	-99.2*
CCSC(SCC)[C@H](O)[C@@H](O)[C@H](O)[C@H](O)CO	0.9%	-4.7%	-7.7%	-16.6%	0.1%[8.37 µM]	-64.6*
CC(C)(C)c1ccc(C2CC2C(=O)N/N=C\c2ccc[nH]2)cc1 (stereo not given)	-3.2%	?	?	-19.0%	0.562µM*	-99.8*
CN(CC(O)COC(c1ccccc1)c1ccccc1)C1CCCCC1 (stereo not given)	-1.7%	?	?	-24.2%	-14.1%	?
C=CCc1cc(Cl)ccc1OCCCNC(C)CC (stereo not given)	-10.6%	2.91µM*	?	?	12.6µM*	?
CCOc1cc(Cl)c(NC(C)=O)cc1OCC	5.1%	7.9%	10.1%	-18.8%	?	-63.1*
Cc1onc(-c2ccccc2Cl)c1C(=O)NCc1ccccc1F	5.9%	.	.	-7.7%	5.9%	11.2
S=C(Nc1ccc(Cl)cc1)c1nc2ccccc2[nH]1	-42.2%	?	?	-23.4%	11.2µM*	-36.0
CCCCCC(=O)Nc1nc(C)c(-c2csc(Nc3ccc(Cl)cc3)n2)s1	1.5%	.	.	-7.9%	-21.6%	?
C(=N\Nc1ccc2ccccc2n1)/c1ccc2c(c1)OCCO2	-2.0%	.	.	?	2.5%	-89.7*
Nc1nc(Nc2cccc3ccccc23)nc(C2CCCC2=O)n1 (stereo not given)	2.5%	.	.	.	.	33.7
CC(C)(Oc1ccc(Cl)cc1)C(=O)N1CC2ON=C(c3c(F)cccc3Cl)C2C1 (stereo not given)	.	.	.	.	.	-24.5
O=C(CCl)NC1CCCc2ccccc21 (stereo not given)	0.4%	?	-27.1%	?	13.4%	-109.4*
CCN(CC)S(=O)(=O)c1ccc(C(=O)NCCSc2c(-c3ccc(F)cc3)[nH]c3ccccc23)cc1	.	?	-29.4%[46.1 µM]	0.0%	.	-30.4
CCOc1ccc(-n2c(SCC(=O)Nc3cccc(Cl)c3)nc3c(oc4ccccc43)c2=O)cc1	.	-21.9%[46.1 µM]	?	-1.0%	.	23.4
CCc1ccc(NC(=O)c2cc(=O)c3ccc(C)c(C)c3o2)cc1	.	?	0.4%[46.1 µM]	-12.9%	.	6.5
Cc1cnc(-n2ncc(C(=O)NCCc3ccccn3)c2C)nc1-c1ccc(F)cc1	.	.	.	-0.6%	.	.
Cc1onc(-c2c(Cl)cccc2Cl)c1C(=O)ONC(=O)c1cc(C(F)(F)F)cc(C(F)(F)F)c1	-0.2%	15.8%	10.0%	?	-8.3%	-98.7*
COc1ccc(CCNc2nc(-c3sc(N)nc3C)cs2)cc1OC	0.3%	?	-20.3%	10µM*	-8.9%	-11.2
Cc1nc(N2CCCC2)c2ccsc2n1	1.3%	17.2%	4.2%	-17.8%	14.1µM*	-27.9
CCOc1ccc(C(=O)Nc2cccc([N+](=O)[O-])c2)cc1Br	-16.0%	?	19.2%	7.4%	7.08µM*	-24.5
COc1ccccc1N(Cc1ccccc1)S(=O)(=O)c1cccc(C(=O)NC2CC(C)(C)NC(C)(C)C2)c1	1.8%	?	?	8.1%	2.24µM*	-33.8
SMILES	SARS PLpro yeast	MARV entry inh	LASV entry inh	FMDV antiviral	HCV inh	HCMV antiviral
CCc1cc2c(=O)n(Cc3ccco3)c(SCC(=O)N(C)C3CCS(=O)(=O)C3)nc2s1 (stereo not given)	-2.5%	1.6%[46.1 µM]	?	-8.5%	?	-40.0
COc1ccc(-n2c(=O)c3c(c4cc(OC)ccc4n3C)n(Cc3cc(C)ccc3C)c2=O)cc1	.	.	9.3%[46.1 µM]	-14.0%	.	-2.6
COc1cccc(CNC(=O)c2cc3c(=O)n(Cc4cccnc4)ccc3nc2C)c1	.	.	?	-14.1%	.	-12.6
Cc1sc2ncnc(N/N=C/c3ccc(O)cc3)c2c1C	-26.7%	?	?	5.2%	11.2µM*	-26.1
Cn1nc(C(=O)Nc2ccc(F)c(Cl)c2)c2c1-c1ccccc1S(=O)(=O)C2	.	.	-22.8%[46.1 µM]	-6.7%	.	-18.9
COc1cc(/C=C2/SC(=S)N(Cc3ccccc3)C2=O)ccc1OCC(=O)O	27.0%	?	-21.9%[46.1 µM]	?	-4.1%	-34.9
Cc1c(Cl)cccc1N1C(N)=C(C#N)C(c2cc(CN3CCOCC3)cs2)C2=C1CCCC2=O (stereo not given)	.	-1.9%[46.1 µM]	-0.7%[46.1 µM]	3.2%	.	-12.6
N#C/C(=C(/O)COC(=O)CCC1CCCCC1)c1nc2ccccc2[nH]1	4.3%	?	?	?	12.3%	-68.8*
Oc1ccccc1-c1nc(NCc2ccco2)c2ccccc2n1	-4.7%	-58.9%	2.4%	12.7%	3.16µM*	1.6
Cc1cccc(C)c1NC(=O)C(=O)NCC(c1ccc2c(c1)OCO2)N1CCOCC1 (stereo not given)	.	.	6.0%[46.1 µM]	0.7%	.	-15.5
Cc1cccc2c(=O)cc(C(F)(F)F)[nH]c12	-6.8%	-0.2%[46.1 µM]	-2.9%[46.1 µM]	?	-11.2%	-5.0
CS(=O)(=O)Nc1ccc(C(=O)Nc2ccccc2C(=O)N2CCCC2)cc1	15.8µM*	-2.9%	-6.1%	8.0%	1.1%	47.8
Cn1c(SCc2ccccc2Cl)nc(=O)c2c1NC(=O)CC2c1cc(F)ccc1F (stereo not given)	.	4.4%[46.1 µM]	-9.3%[46.1 µM]	-8.9%	.	2.6
NC(=S)N/N=C/c1ccc(/C=N/NC(N)=S)cc1	6.5%	.	.	-16.5%	-6.5%	-18.5
C[C@@H]1CN([C@H](C)CO)C(=O)Cc2cc(NC(=O)Nc3ccccc3)ccc2O[C@@H]1CN(C)Cc1ccc2c(c1)OCO2	-0.2%	.	.	?	3.55µM*	15.2
COc1cccc(-c2csc(N3CCN(C(=O)Nc4ccccc4OC)CC3)n2)c1	-18.2%	-4.4%	19.6%	6.1%	-13.6%	47.0
CCOC(=O)c1ccc(NC(=O)COCc2cc(-c3ccc4c(c3)OCO4)on2)cc1	.	.	?	-23.5%	.	-13.1
CCCc1cc(=O)oc2cc(OCC(=O)NCCc3c[nH]c4ccc(OC)cc34)ccc12	4.1%	.	.	-22.0%	17.8µM*	-5.4
COc1ccc(F)cc1-c1cc(C(=O)Nc2ccc(C)c(NS(C)(=O)=O)c2)[nH]n1	.	.	.	35.5µM*	.	-27.9
Cc1ccc(NCC(=O)Nc2ccc(F)c(Cl)c2)cc1S(=O)(=O)N1CCOCC1	.	.	.	?	.	-60.6*
Cc1nn(-c2ccccc2)nc1C(=O)Nc1cccc(C(=O)NC2CC2)c1	.	.	.	31.6µM*	.	-4.3
COc1ccc(N2CCN(C(c3ccc(F)cc3)c3sc4nc(-c5ccco5)nn4c3O)CC2)cc1 (stereo not given)	.	.	16.5%[46.1 µM]	12.1%	.	3.2
CC1(C)CC(NC(=O)c2ccc(Cl)c(S(=O)(=O)N(Cc3ccccc3)c3ccccc3)c2)CC(C)(C)N1	.	8.91µM*	-42.9%	-28.2%	?	-37.4
